Mot1-301 SUMO: SUMOylation pathway inhibition by Mot1-301 growth rescue | S. cerevisiae Mot1-301 growth rescue, ATP luminescence, 38.5C; percent above DMSO median, 100 means doubled | actives 1% (n = 320,000) | growth rescue, % at 18.8 µM | AID 2716;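 active = every valid replicate shows activation above 250% relative to neutral control wells; inactive = the rest, any valid replicate at or below 250%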
GRIN3A LBD mod: NR3A (human) ligand-binding domain modulation. AID 1259313. Tm shift relative to glycine control, % at 25 µM. actives 2.5% (n = 340,000). NR3A LBD differential scanning fluorimetry, Tm shift; 0% = protein alone, 100% = glycine-bound protein;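 active = melting temperature shift of at least 10% of the positive control shift, at one fixed dose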
AHR activator: human AHR activation; P35869; AHR-responsive luciferase reporter cells, luminescence; activation, % at 5 µM; actives 2.5% (n = 320,000); AID 2796; in the data active = activation above about 47%
H9c2 protect: myocardial damage modulation in H9c2 cells; AID 588492; H9c2 cardiomyocytes, H2O2 injury protection, ATPLite, 2 h; protection from H2O2 cell death, % at 20 µM; actives 0.63% (n = 360,000);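 active = compounds giving at least 50% protection of heart cells from peroxide-induced death in the single-dose screen, raw or plate-pattern-corrected value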
AI-2 QS mod: Vibrio harveyi AI-2 quorum sensing modulation. Vibrio harveyi JMH597 AI-2 luminescence/OD600 ratio, 9 h; hits give low values; strain lacks LuxN and CqsS sensors; 0 = neutral-control median. activity change, % at 7.5 µM. actives 0.4% (n = 300,000). AID 2094; in the data active = activity change below about -75%, passing the limit was not always enough;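 also: luminescence divided by OD600 gain over 9 h not by final OD600 alone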
NTR1 ag: agonists of human neurotensin receptor NTR1; P30989; NTR1-U2OS beta-arrestin-GFP spot imaging, agonist mode; activation, % at 20 µM; actives 0.17% (n = 330,000);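 active = activation at or above 40% of the spot to cytoplasm intensity ratio, with at least 20 cells analyzed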
AHR act cf: confirmation of human aryl hydrocarbon receptor activators | shares compounds with AHR activator | human cells, AHR-responsive luciferase reporter, luminescence | activation, % at 9 µM | actives 87% (n = 2,300) | AID 2845; in the data active = activation above about 49%;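 also: HepG2 hepatoma cells carrying a DRE-driven firefly luciferase reporter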
PXR counter: PXR activation, counter-screen for AHR activators; AID 434939; activation, % at 11.6 µM; cell-based PXR reporter, luciferase luminescence; actives 88% (n = 2,300); shares compounds with AHR activator; in the data active = activation above about 11%;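 also: human hepatoma DPX-2 cells expressing full-length human PXR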
Target sequence (O75469 whole entry, looked up): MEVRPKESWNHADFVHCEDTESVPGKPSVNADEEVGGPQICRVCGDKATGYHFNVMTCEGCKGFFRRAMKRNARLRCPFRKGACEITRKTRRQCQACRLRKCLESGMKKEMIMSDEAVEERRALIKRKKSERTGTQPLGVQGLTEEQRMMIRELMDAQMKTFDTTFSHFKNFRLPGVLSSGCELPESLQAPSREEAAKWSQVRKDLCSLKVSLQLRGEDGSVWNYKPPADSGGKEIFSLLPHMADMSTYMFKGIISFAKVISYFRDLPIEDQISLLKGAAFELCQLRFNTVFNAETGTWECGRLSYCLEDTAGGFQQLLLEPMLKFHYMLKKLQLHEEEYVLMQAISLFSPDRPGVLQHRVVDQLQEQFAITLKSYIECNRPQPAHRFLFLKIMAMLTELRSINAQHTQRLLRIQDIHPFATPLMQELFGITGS
Large screens that a line does not name were inactive (follow-up assays come after a bar, where shown). Hits are enriched below; roughly 6.2% of the tested compounds scored in any of these assays.

CC(C)(C)OC(=O)C[C@H]1C/C=C\C[C@H](CC(=O)N[C@H](CO)Cc2ccccc2)C(=O)N2CCC[C@@H]2COC1=O	none (no result: AI-2 QS mod)
O=C(Nc1ccc2ccccc2c1)c1cccc2ccccc12	none (no result: Mot1-301 SUMO, AHR activator, AI-2 QS mod, NTR1 ag)
COc1cc2c(cc1NC(=O)c1cc(-c3cccnc3)nc3ccc(C)cc13)oc1ccccc12	none
Cc1cc(C)n(-c2nc3c(c(=O)[nH]c(=O)n3C)n2CC(O)c2ccccc2)n1 (stereo not given)	AHR activator 80 | AHR act cf 78 | PXR counter 45
O=C(Nc1nc2c(Cl)cccc2s1)c1ccc(Br)o1	AHR activator 102 | AHR act cf 105 | PXR counter 67
COc1cc2ccc(C(C)=NNC(N)=S)cc2cc1OC	none (no result: Mot1-301 SUMO, GRIN3A LBD mod, AHR activator, AI-2 QS mod, NTR1 ag)
C=CCNc1nc(N)c([N+](=O)[O-])c(Nc2cccc(Cl)c2)n1	AHR activator 89 | AHR act cf 132 | PXR counter 13
CC(=O)Nc1ccccc1C(=O)N1CCN(Cc2ccc3c(c2)OCO3)CC1	none
CC1=NN(c2ccccc2)C(=O)/C1=C/c1cccs1	AHR activator 84 | AHR act cf 87 | PXR counter 37
O=C(Nc1ccc(Cl)cc1)c1csc(Cc2ccccc2)n1	AHR activator 85 (no result: Mot1-301 SUMO) | AHR act cf inactive | PXR counter inactive
Cc1c(/C=N\NC(=O)C2COc3ccc(C(C)(C)C)cc3O2)c2ccccc2n1C (stereo not given)	GRIN3A LBD mod 10, AHR activator 79 | AHR act cf inactive | PXR counter 66
COc1ccc(-c2nn(-c3ccccc3)cc2/C=N/O)cc1	none
CN(c1ccccc1)S(=O)(=O)c1cccc(NC(=O)c2ccc(=O)[nH]n2)c1	none (no result: AI-2 QS mod)
COc1ccc(CNC(=O)C2CCCN(C(=O)Nc3ccc(OC)cc3)C2)cc1 (stereo not given)	none
CCC(C(=O)NCc1ccccn1)n1c2ccccc2c2nc(=O)cc(C)n21 (stereo not given)	none
COc1ccc(C(c2sc3nc(C)nn3c2O)N2CCC(C(N)=O)CC2)cc1OC (stereo not given)	none
COc1cc(CNc2ncnc3c2ncn3[C@H]2CN(Cc3ccncc3)C[C@@H](CO)O2)cc(OC)c1OC	none (no result: Mot1-301 SUMO, GRIN3A LBD mod, AHR activator, AI-2 QS mod, NTR1 ag)
CSc1ccc(C(=O)N2CCC(CCC(=O)NC3CC3)CC2)cc1	none
O=C(Nc1ccc(Br)cc1)c1cc(-c2ccncc2)nc2ccccc12	AHR activator 109 (no result: AI-2 QS mod) | AHR act cf 97 | PXR counter 12
O=C(NC(=S)NCCc1ccccc1)c1cccc(Cl)c1	AHR activator 124 | AHR act cf 139 | PXR counter 19
CCN(CC)c1ccc2cc(S(=O)(=O)c3ccc(Cl)cc3)c(=O)oc2c1	none
COCCn1c(SCC(=O)NCCc2ccccc2)nc2c([nH]c3ccccc32)c1=O	AHR activator 120 | AHR act cf 72 | PXR counter 205
COc1ccc(NC(=O)C(C)Sc2nnc(C3CC3)n2C2CC2)cc1 (stereo not given)	none (no result: AI-2 QS mod)
O=S(=O)(NCc1cccs1)c1ccc(Br)cc1	none
Cn1c(-c2ccc(Br)o2)nc2cc(Br)ccc21	GRIN3A LBD mod 13, AHR activator 116 | AHR act cf 125 | PXR counter 20
COC(=O)Cc1nnc(SCC(=O)Nc2ccccc2)c2ccccc12	none
Cc1c(C(=O)Nc2cc(F)ccc2F)sc2nc3n(c(=O)c12)CCCCC3	none
COc1ccc2c(c1OC)C(=O)N(c1nccs1)C2	AHR activator 82 | AHR act cf 148 | PXR counter 17
O=C(C[n+]1cc(Br)cc2ccccc21)c1ccc(Br)cc1	AHR activator 101 | AHR act cf 112 | PXR counter 30
O=C(Nc1cccc(S(=O)(=O)N2CCCC2)c1)c1ccc2c(c1)OCO2	AHR activator 88 | AHR act cf 64 | PXR counter 209
CCc1nc2oc3ccccc3c(=O)c2c(=O)n1-c1ccccc1	AHR activator 99 | AHR act cf 118 | PXR counter 24
COc1ccc2[nH]cc(CCNC(=O)/C=C/[C@H]3O[C@@H](n4cc(C)c(=O)[nH]c4=O)C[C@@H]3O)c2c1	none (no result: Mot1-301 SUMO, GRIN3A LBD mod, AHR activator, AI-2 QS mod, NTR1 ag)
Cc1ccc(NC(=O)c2[nH]cnc2C(=O)NN)cc1	AHR activator 79 | AHR act cf 82 | PXR counter 16
COc1ccccc1C(=O)Nc1ccc2c(C)cc(=O)oc2c1	AHR activator 98 | AHR act cf 98 | PXR counter 41
Cc1c(=O)n(OCc2ccccc2)c2ccccc2[n+]1[O-]	AHR activator 177 | AHR act cf 201 | PXR counter 47
O=C(CN1C(=O)NC2(CCCc3ccccc32)C1=O)Nc1cc(F)ccc1F (stereo not given)	none
NNc1nc2sc3c(c2c(=O)[nH]1)CCc1ccccc1-3	AHR activator 133 | AHR act cf 78
CC(C)(C)Cc1c(-c2ccc(C#N)cc2)nc2c(Cl)cc(C(F)(F)F)cn12	none (no result: Mot1-301 SUMO, GRIN3A LBD mod, AHR activator, AI-2 QS mod, NTR1 ag)
Clc1ccccc1-c1nc(-c2ccc(Br)o2)no1	AHR activator 100 | AHR act cf 108 | PXR counter 43
COCCNC(=O)C1(C)CCN(C(=O)Cc2ccc(OC)c(OC)c2)C1 (stereo not given)	none (no result: Mot1-301 SUMO, GRIN3A LBD mod, AHR activator, AI-2 QS mod, NTR1 ag)
O=C(Nc1ccc(Cl)c(Cl)c1)Nc1ccc([N+](=O)[O-])cn1	AHR activator 91 | AHR act cf 86 | PXR counter inactive
O=C(N/N=C/c1cccc([N+](=O)[O-])c1)c1ccc(CN2CCOCC2)cc1	none
Cc1ccc2ncccc2c1NC(=S)NC(=O)c1ccccc1	AHR activator 86 | AHR act cf 126 | PXR counter 37
O=S(=O)(c1cc(Cl)ccc1Cl)N1CCN2CCCC2C1 (stereo not given)	none
O=C(COC(=O)CNC(=O)c1ccc(Cl)cc1Cl)NNC(=O)c1ccccc1F	none (no result: AI-2 QS mod)
CC(C)(C)CNC(=O)c1cccc2c1C(=O)c1ccc(-c3cc4ccccc4o3)cc1S2(=O)=O	none (no result: AI-2 QS mod)
O=C(Nc1ccccc1C(=O)Nc1ccccc1)c1ccccc1F	AHR activator 83 | AHR act cf 65 | PXR counter 41
C[C@H](CO)N1C[C@H](C)[C@@H](CN(C)CC2CCCCC2)Oc2c(NC(=O)Cc3ccccc3)cccc2C1=O	none (no result: Mot1-301 SUMO, AI-2 QS mod)
NNC(=O)c1cc(-c2ccc(O)cc2)nc2ccc(Br)cc12	GRIN3A LBD mod 11, AHR activator 81 | AHR act cf inactive | PXR counter inactive
Cc1ccc(/C=C2\SC(=S)N(Cc3ccccc3)C2=O)o1	none (no result: AI-2 QS mod)
Cc1ccc(CN2CCSCC2)cc1	none

Screening data: PubChem BioAssay, several laboratories
